Consider 31 compounds from PubChem BioAssay (NCATS).

Assay [1] can be described thus: qHTS profiling for inhibitors of Plasmodium falciparum proliferation (AID 504749). Further: nearly all actives have a fitted effect of over 60% in size.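 On activity, negative = inhibition: 0% = DMSO vehicle and full inhibition = artemisinin control.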 Conditions: P. falciparum in erythrocytes, SYBR Green DNA, 72 h. In a few lines: (§1)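 Each compound contacts P. falciparum-infected red blood cells for 72 h at 37 C; lysis buffer (Tris, EDTA, saponin, Triton X, SYBR Green I) is added and fluorescence measured next morning; values normalized to controls.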
(qHTS replaces the single test concentration by a dilution series.)

Another assay relates to 3D7. The description is as above. Particulars: P. falciparum in erythrocytes, SYBR Green DNA, 72 h; series mostly up to 28.7 µM. In a few lines:
as §1

The subject of a further assay is AA1029. The description is as above. Conditions: P. falciparum in erythrocytes, SYBR Green DNA, 72 h; series mostly up to 28.7 µM. Put shortly: as §1
The test system of a further assay is AS120. Described as above. Conditions: P. falciparum in erythrocytes, SYBR Green DNA, 72 h; series mostly up to 28.7 µM. In a few lines: as §1
In a further assay the test system is 7G8. Described as above. Conditions: P. falciparum in erythrocytes, SYBR Green DNA, 72 h; series mostly up to 28.7 µM. In a few lines:
as §1

[2] abbreviates: at 28.7 µM (top of the series), parasite line A.
[3] abbreviates: at 28.7 µM (top of the series), parasite line B.
[4] abbreviates: at 12.8 µM (top of the series), parasite line A.
The mark [5] stands for this setting: at 12.8 µM (top of the series), parasite line B.

Each structure is given as a SMILES string. Inconclusive results are not listed. Unmarked numbers belong to inactive results. The source made the active and inactive calls. The call rests on the fitted dose curve; in most records, active means well fitted inhibition curve with a large enough effect; inconclusive means small, poorly fitted or top-dose-only effect; inactive means flat fitted curve, though single readings scatter.
Potency means the concentration at half of the fitted maximal effect.

For `CCC(CC)(CC(=O)Nc1cccc(/C=C/c2nc(C3CCC3)cs2)c1)C(=O)O`, the activity, negative = inhibition is -2.66% in assay [1] (setting [2]) and -0.894% in assay [1] (setting [3]). The Potency entry in the assay on 3D7, in the assay with AA1029 and in the assay on AS120 was “inactive” each time.
As to `COc1ccc(C(=O)c2ccccc2)c(O)c1`, the activity, negative = inhibition in assay [1] (setting [2]) was -10.8%; in assay [1] (setting [3]), 10.2%. In the assay with 7G8, the Potency is 10 µM (active). The Potency entry with AA1029 and in the assay on AS120 was “inactive” in each case.
Turning to `C=CCN1CCc2nc(N)sc2CC1`, the activity, negative = inhibition in assay [1] (setting [2]) was -6.7%; in assay [1] (setting [3]), 2.41%. The Potency entry in the assay with 3D7, in the assay with AA1029 and in the assay with AS120 was “inactive” each time.
Consider `CCCCc1cc2ccccc2c(OCCN(C)C)n1`, for which the figures for the activity, negative = inhibition in assay [1] (setting [4]) and in assay [1] (setting [5]) were 8.06% and 4.66%, respectively. Besides, the Potency result in the assay with 3D7, in the assay on AA1029 and in the assay with AS120 was “inactive” throughout.
Take `COc1ccc(CCN(C)CCCN2CCc3cc(OC)c(OC)cc3CC2=O)cc1OC`: the figures for the activity, negative = inhibition in assay [1] (setting [2]) and in assay [1] (setting [3]) were -14.9% and -7.04%, respectively. Moreover, the Potency entry with 3D7 and in the assay on AS120 was “inactive” each time.
Turning to `CCC(C(=O)OCCOCCN(CC)CC)c1ccccc1` (stereo not drawn), the activity, negative = inhibition in assay [1] (setting [2]) is 5.84%; in assay [1] (setting [3]), 5.27%. Also, the Potency result in the assay on 3D7 and with AS120 was “inactive” in each case.
Consider `CCCCNc1ccc(C(=O)OCCOCCOCCOCCOCCOCCOCCOCCOCCOC)cc1`, for which the results for the activity, negative = inhibition in assay [1] (setting [4]) and in assay [1] (setting [5]) were -21.5% and -9.92%, respectively. Besides, the Potency result in the assay with 3D7, with AA1029 and with AS120 was “inactive” in each case.
As to `CCOc1cc(OCC)c(C(=O)CCC(=O)O)cc1OCC`, the activity, negative = inhibition was 5.68% in assay [1] (setting [2]) and 1.04% in assay [1] (setting [3]). Besides, the Potency result in the assay with 3D7, with 7G8, in the assay on AA1029 and in the assay with AS120 was “inactive” each time.
Regarding `CC(C)=CCOc1ccc(/C=C/C(=O)c2ccc(OCC=C(C)C)cc2OCC(=O)O)cc1`, the activity, negative = inhibition in assay [1] (setting [2]) is -9.12%; in assay [1] (setting [3]) it was -8.65%. The Potency entry with 3D7, in the assay on AA1029 and with AS120 was “inactive” each time.
As for `NCCNc1cccc2ccccc12`, the activity, negative = inhibition in assay [1] (setting [2]) is -9.01%; in assay [1] (setting [3]), 2.1%. The Potency entry in the assay on 3D7, in the assay on AA1029 and with AS120 was “inactive” throughout.
Take `CCOC(=O)C(C#N)=C(c1ccccc1)c1ccccc1`: the activity, negative = inhibition in assay [1] (setting [2]) was 12.2%; in assay [1] (setting [3]), -2.15%. Further, the Potency result with 3D7, in the assay on AA1029 and in the assay on AS120 was “inactive” in each case.
Regarding `NS(=O)(=O)Cc1noc2ccccc12`, the results for the activity, negative = inhibition in assay [1] (setting [2]) and in assay [1] (setting [3]) were 6.43% and 4.66%, respectively. For the same compound, the Potency result in the assay with 3D7, with AA1029 and in the assay on AS120 was “inactive” in each case.
Regarding `NC(N)=NN=C(/C=C/c1ccc([N+](=O)[O-])o1)/C=C/c1ccc([N+](=O)[O-])o1`, the Potency was 7.08 µM (active) in assay [1] (parasite line A); 10 µM (active) in assay [1] (parasite line B); 2.24 µM (active) in the assay on 3D7; 2.24 µM (active) in the assay on 7G8; 10 µM (active) with AA1029; 11.2 µM (active) in the assay on AS120.
Turning to `COc1ccc(-c2cc(C(F)F)nn2-c2ccc(S(N)(=O)=O)cc2)cc1F`, the activity, negative = inhibition in assay [1] (setting [2]) is 1.08%; in assay [1] (setting [3]), -0.185%. For the same compound, the Potency entry in the assay on 3D7, with 7G8, in the assay on AA1029 and in the assay with AS120 was “inactive” throughout.
Regarding `Cc1cc(-c2ccccc2)nnc1NCCN1CCOCC1`, the values for the activity, negative = inhibition in assay [1] (setting [2]) and in assay [1] (setting [3]) were 6.44% and 8.72%, respectively. In addition, the Potency result with 3D7, in the assay with AA1029 and with AS120 was “inactive” in each case.
Take `N/C(=N\N=C\c1ccc(Cl)cc1)N/N=C/c1ccc(Cl)cc1`: the Potency is 3.16 µM (active) in assay [1] (parasite line A); 5.01 µM (active) in assay [1] (parasite line B); 3.98 µM (active) in the assay with 3D7; 2.82 µM (active) with 7G8; 5.01 µM (active) in the assay with AS120.
For `CCOCCn1c(N2CCCN(C)CC2)nc2ccccc21`, the figures for the activity, negative = inhibition in assay [1] (setting [2]) and in assay [1] (setting [3]) were 7.9% and 8.28%, respectively. Moreover, the Potency entry in the assay with 3D7 and in the assay on AS120 was “inactive” throughout.
As to `CN1CCN(CCC(=O)N2c3ccccc3Sc3ccc(C(F)(F)F)cc32)CC1`, the activity, negative = inhibition in assay [1] (setting [2]) is 8.92%; in assay [1] (setting [3]), -2.7%. The Potency result in the assay with 3D7 and in the assay on AS120 was “inactive” each time. Besides, in the assay on 7G8, the Potency was 10 µM (active).
Take `CC(=O)OCC(=O)[C@H]1CC[C@H]2[C@@H]3CCC4=CC(=O)CC[C@]4(C)[C@H]3CC[C@]12C`: the activity, negative = inhibition in assay [1] (setting [2]) is -11.3%; in assay [1] (setting [3]) it was -3.83%. For the same compound, the Potency entry in the assay on 3D7 and in the assay with AA1029 was “inactive” in each case.
`COc1ccc2c(c1)c1c3n2CCN(C)C3=NCC1`: the values for the activity, negative = inhibition in assay [1] (setting [2]) and in assay [1] (setting [3]) were -3.91% and 11.3%, respectively. Moreover, the Potency entry in the assay with 3D7, in the assay with AA1029 and with AS120 was “inactive” throughout.
On to `C=C[C@@]1(C)CC(=O)[C@]2(O)[C@@]3(C)[C@@H](O)CCC(C)(C)[C@@H]3[C@H](O)[C@H](OC(C)=O)[C@@]2(C)O1`, for which the activity, negative = inhibition was -7.28% in assay [1] (setting [2]) and 2.74% in assay [1] (setting [3]). The Potency result in the assay with 3D7, in the assay on AA1029 and in the assay on AS120 was “inactive” in each case.
Consider `NC(=O)n1c(O)c(C(=O)c2cccs2)c2cc(Cl)ccc21`, for which the activity, negative = inhibition in assay [1] (setting [2]) was 5.54%; in assay [1] (setting [3]) it was -6.01%. The Potency entry in the assay with 3D7, with AA1029 and in the assay with AS120 was “inactive” in each case.
As for `CCCCC(CC)COC(=O)/C=C/c1ccc(OC)cc1` (stereo not drawn), the activity, negative = inhibition in assay [1] (setting [2]) was 10.4%; in assay [1] (setting [3]) it was 11.8%. The Potency entry in the assay with 3D7, in the assay on AA1029 and in the assay with AS120 was “inactive” in each case.
Turning to `CC1CCc2c(N3CCC(O)CC3)c(F)cc3c(=O)c(C(=O)O)cn1c23` (stereo not drawn), the activity, negative = inhibition is -29.3% in assay [1] (setting [2]) and -19.8% in assay [1] (setting [3]). In addition, the Potency in the assay on 7G8 was 11.2 µM (active).
Turning to `COc1ccc(CN(CCN(C)C)c2ncccn2)cc1`, the activity, negative = inhibition in assay [1] (setting [2]) is 12.9%; in assay [1] (setting [3]), 5.48%. Also, the Potency entry in the assay with 3D7, in the assay on AA1029 and in the assay on AS120 was “inactive” each time.
As for `C#C[C@]1(OC(C)=O)CC[C@H]2[C@@H]3CCC4=C/C(=N/O)CC[C@@H]4[C@H]3CC[C@@]21CC`, the activity, negative = inhibition was -6.98% in assay [1] (setting [2]) and -15.6% in assay [1] (setting [3]). Further, the Potency result with 3D7, in the assay with AA1029 and in the assay on AS120 was “inactive” throughout.
As to `CN1CCC(OC(c2ccccc2)c2ccccc2)CC1`, the activity, negative = inhibition in assay [1] (setting [4]) is -11.2%; in assay [1] (setting [5]), -2.27%. The Potency result in the assay with 3D7 was “inactive”. Moreover, the Potency in the assay on AA1029 was 2.51 µM (active).
`CN(C)CCC[C@@]1(c2ccc(F)cc2)OCc2cc(C#N)ccc21`: the activity, negative = inhibition in assay [1] (setting [2]) is 3.06%; in assay [1] (setting [3]), 6.35%. The Potency entry with 3D7, in the assay on 7G8 and in the assay with AS120 was “inactive” each time.
Regarding `NC(=O)C1(N2CCCCC2)CCN(CCCC(=O)c2ccc(F)cc2)CC1`, the activity, negative = inhibition in assay [1] (setting [2]) was 3.28%; in assay [1] (setting [3]), 10.8%. Moreover, the Potency entry in the assay on 3D7, with AA1029 and with AS120 was “inactive” throughout.
Regarding `COc1ccc(C(=O)c2ccccc2O)c(O)c1`, the activity, negative = inhibition in assay [1] (setting [4]) was -29.2%.
Consider `COc1cc(N)c(Cl)cc1C(=O)NC1CCN(Cc2ccccc2)CC1`, for which, in assay [1] (setting [5]), the activity, negative = inhibition is -11.7%.
